Source: PubChem
Only some compounds are listed: those with a hit (about 10% of all), similar ones and a draw of the others.
FLuc inh – Photinus pyralis luciferase inhibition; 2.5% of 76,000 active; Potency, µM (series often up to 115 µM), usual class: inhibitors; purified P. pyralis luciferase, luminescence, biochemical; also: nearly all actives have a fitted effect of over 65% in size
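Purified 10nM P. pyralis luciferase with 10uM D-luciferin and 10uM ATP in 50mM Tris acetate pH 7.5, 10mM Mg acetate, 0.01% Tween-20, 0.05% BSA. qHTS titration; luminescence read by CCD imager.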
HEK cytotox – cytotoxic compounds in HEK 293 cells | HEK 293 viability, ATP luminescence (CellTiter-Glo), 48-72 h | Potency, µM (top dose mostly 115 µM), for inactives: at the top dose activity change, negative = cytotoxicity, actives largely listed as inhibitors | 6.6% of 94,000 active | AID 1345083; also: nearly all actives have a fitted effect of over 60% in size
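HEK 293 cells at 250 cells/well were exposed to compounds by pintool transfer for 48 or 72 hr at 37 degree Celsius, 5% CO2. Viability was read as ATP-coupled luminescence with CellTiter-Glo after 10 min at room temperature.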
GPT2 inh – GPT2 alanine aminotransferase inhibition. Q8TD30. Recombinant GPT2, coupled pyruvate oxidase/HRP Amplex Red fluorescence. Potency, µM (titrated, usually from 57.7 µM), for inactives: at the highest dose activity change, negative = inhibition, most hits filed as inhibitors. 0.25% of 100,000 active; also: nearly all actives have a fitted effect of over 60% in size
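Inhibition is scored from Amplex Red fluorescence generated when pyruvate oxidase and HRP act on pyruvate released by GPT2. Reactions contain 10ng/uL enzyme, 250uM a-KG and 2mM L-alanine and run 30 min at room temperature.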
NIH3T3 tox – NIH 3T3 cell cytotoxicity; Potency, µM (highest dose often 96.7 µM), inactives show at the top dose activity change, negative = cytotoxicity, hits mostly inhibitors; 4.3% of 94,000 active; NIH 3T3 viability, CellTiter-Glo ATP luminescence, 48-72 h; also: nearly all actives have a fitted effect of over 55% in size
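Cytotoxicity is measured as loss of cellular ATP: NIH 3T3 cells (400/well) are exposed to compound for 48 or 72 hr at 37 °C, then CellTiter-Glo luminescence is imaged after 10 min at room temperature.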
hNpr1 antagonist – antagonists of human natriuretic peptide receptor Npr1. HEK293 hNpr1 GloSensor cGMP, ANP-stimulated luminescence. 1.6% of 76,000 active. Potency, µM (doses to about 46.3 µM), without a hit: top-dose activity change, negative = inhibition, most hits filed as inhibitors. P16066; calls by dose curve; also: nearly all actives have a fitted effect of over 60% in size
Target sequence (P16066 whole entry, looked up): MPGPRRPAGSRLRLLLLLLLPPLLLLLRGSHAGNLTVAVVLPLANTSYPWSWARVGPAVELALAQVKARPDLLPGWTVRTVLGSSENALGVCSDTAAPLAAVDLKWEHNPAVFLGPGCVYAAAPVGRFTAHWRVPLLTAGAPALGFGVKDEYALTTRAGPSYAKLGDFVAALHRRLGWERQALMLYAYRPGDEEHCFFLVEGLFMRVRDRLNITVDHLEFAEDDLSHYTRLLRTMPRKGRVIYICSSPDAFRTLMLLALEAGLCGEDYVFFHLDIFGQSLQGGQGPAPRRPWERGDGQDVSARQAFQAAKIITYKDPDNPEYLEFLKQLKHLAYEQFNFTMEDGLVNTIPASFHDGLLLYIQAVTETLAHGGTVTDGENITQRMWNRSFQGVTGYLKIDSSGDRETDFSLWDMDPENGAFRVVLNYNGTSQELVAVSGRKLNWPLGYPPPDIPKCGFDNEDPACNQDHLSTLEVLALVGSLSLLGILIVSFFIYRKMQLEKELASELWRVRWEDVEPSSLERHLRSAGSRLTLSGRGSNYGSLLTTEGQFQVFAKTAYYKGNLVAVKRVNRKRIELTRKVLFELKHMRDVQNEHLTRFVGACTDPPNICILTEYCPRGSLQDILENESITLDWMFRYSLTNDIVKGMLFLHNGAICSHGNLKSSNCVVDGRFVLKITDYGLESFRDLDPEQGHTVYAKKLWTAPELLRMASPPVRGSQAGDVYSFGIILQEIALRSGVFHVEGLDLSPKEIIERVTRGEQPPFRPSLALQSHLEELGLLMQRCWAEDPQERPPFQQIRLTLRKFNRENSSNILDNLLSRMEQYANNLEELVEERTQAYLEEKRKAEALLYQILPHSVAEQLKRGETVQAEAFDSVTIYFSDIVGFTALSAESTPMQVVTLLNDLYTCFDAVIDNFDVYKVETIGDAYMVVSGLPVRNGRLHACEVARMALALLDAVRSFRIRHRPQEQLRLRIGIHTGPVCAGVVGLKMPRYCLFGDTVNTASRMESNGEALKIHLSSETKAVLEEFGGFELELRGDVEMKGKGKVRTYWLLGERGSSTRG
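Compound pre-incubated 30 min at room temperature on GloSensor-loaded HEK293 cells stably carrying hNpr1 and the pGS-40F cGMP biosensor. Stimulation uses hNppA at 0.1 nM final; luminescence is taken at baseline and 20 min post-agonist.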
The depositor's hits bear a star; i = inactive; ? = inconclusive; · = no result given; [ ] = remark or other dose. Unless noted, calls follow the shape of the dose curve; as a rule, active = well fitted curve in the direction sought with a large enough effect; inconclusive = small, poorly fitted or top-dose-only effect, or another doubt; inactive = no such curve, though single readings can be large; an effect the other way counts as inactive or inconclusive. % is scaled to controls: 0 for no effect and ±100 for the full control effect; potency is read from the fitted curve at half-maximal effect.

SMILES	FLuc inh	HEK cytotox	GPT2 inh	NIH3T3 tox	hNpr1 antagonist
O=C1NCCOCCN(C(=O)Nc2ccc3c(c2)OCCO3)[C@@H]2CCCC[C@H]12	16µM*	-1%	i	-2%	-23%
O=C(NC1CCCNC1)C1CCN(c2nc(-c3ccccc3)nc3c2CCC3)CC1 (configuration not stated)	i	?	i	45µM*	2%
O=C(NC1CCN(c2cc(-c3ccccc3)[nH]n2)CC1)c1cccc(Cl)c1	i	28µM*	1%	?	0%
CCC(c1cccnc1)N(C)C(=O)c1cc(COc2ccccc2)[nH]n1 (configuration not stated)	i	79µM*	-8%	-15%	-1%
O=C(NCCc1ccc(Cl)cc1)c1ccc2nnc(-c3ccc(OC(F)(F)F)cc3)n2c1	·	79µM*	i	-22%	·
CCOc1ccccc1CN1CCC2(CCN(C(=O)Cc3ccc(F)cc3)CC2)Oc2ccccc21	i	35µM*	i	?	6%
O=C(C1CCN(c2nc(-c3ccccc3)nc3c2CCC3)CC1)N1CCC(CO)C1 (configuration not stated)	i	-24%	i	-14%	-10%
COCC(=O)N[C@H]1C[C@@H](c2nc(-c3ccc(F)cc3)no2)N(C)C1	i	-4%[172 µM]	i	-5%[174 µM]	-3%[70.6 µM]
O=C([C@H]1C[C@H](Oc2cccnc2)CN1C(=O)Cc1ccccc1)N1CCOCC1	i	-2%	3%	-5%	-14%
CCC(C)NC(=O)c1cc2n(n1)CC(c1ccc3c(c1)OCO3)OC2 (configuration not stated)	i	?	1%	?	-6%
COCCN1C(=O)CC[C@]2(C(=O)NCc3ccccc3C)CCCC[C@@H]12	i	-30%	i	-10%	-11%
CN(C)C(=O)NC1CCN(c2nccc(Nc3ccccc3Cl)n2)CC1	·	45µM*	i	28µM*	·
Cc1nn(-c2ccccn2)c(C)c1[C@@H]1C=C[C@@H](NC(=O)NCc2ccccc2)C1	?	?	3%[88.5 µM]	?	-26%[70.6 µM]
Fc1cccc(-c2cnc([C@@H]3COCCN3Cc3ccccc3)[nH]2)c1	i	?	-28%[88.5 µM]	?	-21%[70.6 µM]
CN(Cc1ccc(-c2ccccc2)cc1)S(C)(=O)=O	14µM*	?	1%[88.5 µM]	?	1%[70.6 µM]
CCNC(=O)N1CCOc2ccc(CCC(=O)NC3CCS(=O)(=O)C3)cc2C1 (configuration not stated)	i	0%	i	i	3%
CCCN1CCN(C(=O)c2c(C)oc3c2CN(Cc2ccc(C)cc2)CC3)CC1	i	?	i	?	-10%
COC(=O)c1ccc2nc(CO[C@H]3CN(Cc4ccccc4C)C[C@H]3F)[nH]c2c1	?	?	?	?	-1%[70.6 µM]
c1cncc(CN2CCNc3cc(-c4cn[nH]c4)ncc3C2)c1	?	?	i	i	-1%[70.6 µM]
COc1cccc(CC(=O)N2CCC3(CC2)OC(=O)N(Cc2ccccc2F)C3(C)c2ccccc2)c1 (configuration not stated)	i	?	2%	25µM*	-4%
CCN(C)C(=O)CCc1c(C)nn(-c2ccccc2)c1Oc1ccccc1F	i	40µM*	4%	?	-17%
Cc1nn(-c2ccccc2)c2c1C(C(C)C)N(C1CCN(C(=O)c3cccc(Cl)c3)CC1)C2=O (configuration not stated)	·	18µM*	·	?	·
COc1ccc(-c2cc(N3CCC(NC(=O)c4ccc(Cl)cc4)CC3)n[nH]2)cc1	i	45µM*	i	?	?
Cc1ccc(-c2noc([C@@H]3Cc4nc[nH]c4CN3C(=O)c3ccccc3)n2)cc1	40µM*	0%[172 µM]	3%[88.5 µM]	-19%[174 µM]	-1%[70.6 µM]
CCc1ccc(NC(=O)COc2ccc(-c3nnc4n3CCCC4)cc2)cc1	i	-4%	i	-20%	1%
O=c1c2nc(Nc3cccc(F)c3)ccc2ncn1Cc1ccccc1	?	79µM*	-2%[88.5 µM]	?	-19%[70.6 µM]
